Test in all cases: NCI-60 one-dose screen, 48 h (100 = growth as untreated, 0 = no growth, -100 = all killed)
Holding throughout (settings): 10 µM unless noted

The subject of experiment [1] is RPMI-8226 leukemia.
Experiment [2] deals with OVCAR-8 ovarian.
The subject of experiment [3] is OVCAR-5 ovarian.
Experiment [4] deals with OVCAR-4 ovarian.
Experiment [5] concerns SK-OV-3 ovarian.
Experiment [6] has as its system IGROV1 ovarian.
The subject of experiment [7] is OVCAR-3 ovarian.
Experiment [8] deals with HS 578T breast.
Experiment [9] has as its system NCI/ADR-RES ovarian.
The subject of experiment [10] is T-47D breast.
Experiment [11] has as its system BT-549 breast.
Experiment [12] has as its system MDA-MB-435 melanoma.
The test system of experiment [13] is SW-620 colon.
Experiment [14] has as its system MCF7 breast.
Experiment [15] deals with HCT-116 colon.
Experiment [16] deals with HCC-2998 colon.
The test system of experiment [17] is KM12 colon.

Growth data for nine molecules are collected here from PubChem BioAssay (NCI).

About 83,000 compounds went through this panel and 20% of them were active in at least one assay; those are over-represented in the sample as a whole.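 The endpoint reported here, percent growth, reads 100 for growth as untreated, 0 for no net growth and -100 for all cells dead.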 Unmarked numbers belong to inactive results. Activity calls are given as the source filed them. How the source made its calls: active means growth percent below 10; inactive means the rest.

As to `COc1cc(-c2c3c(nc4c2c(C)nn4-c2ccccc2)-c2ccccc2C(=O)C3=O)cc(OC)c1OC`, the growth in experiment [1] is 55.2%; in [2], 80.1%; in experiment [3], 103%; in experiment [4], 78.5%; in experiment [5] it was 104%; in [6], 94.9%. For the same molecule, the growth in experiment [7] is -29.4% (active); in experiment [8] it was 111%; in [9], 79.7%; in experiment [10] it was 72.4%; in [11], 68.4%; in [12], -0.815% (active). The growth in [13] was 86.2%; in experiment [14] it was 57.7%; in experiment [15] it was 51.5%; in experiment [16] it was 71.1%; in experiment [17], 80.8%.
On to `Oc1cccc(Nc2nccc(-c3ccc4ccccc4c3)n2)c1`, for which the growth in experiment [1] was 9.15% (active); in experiment [2], 29.4%; in [3], 58.4%; in experiment [4], 86.5%; in experiment [5], 27.2%; in experiment [6], 41.7%. Further, the growth in experiment [7] was 14.7%; in [8] it was 13%; in experiment [9], 19.9%; in experiment [10], 47.6%; in experiment [11], 41.3%; in [12], -1.27% (active). The growth in [13] is 31.3%; in [14], 25.3%; in experiment [15] it was 20.6%; in experiment [16], 52.2%; in [17], 28.2%.
As to `CN1C2CCC1/C(=C\c1ccc(Cl)cc1)C1=C2[C@@H](c2ccc(Cl)cc2)C(C#N)=C(N)O1` (stereo partly drawn), the growth in experiment [1] was 62.6%; in [2], 93.3%; in experiment [3] it was 84.5%; in experiment [4], 75.6%; in experiment [5], 94.8%; in experiment [6], 79.1%. Moreover, the growth in [7] was 92.5%; in [8], 95.1%; in [9] it was 95.8%; in [10] it was 81.7%; in experiment [11], 97.5%; in [12], 91.5%. Also, the growth in experiment [13] is 94.3%; in [14], 66%; in [15] it was 63.7%; in experiment [16], 104%; in experiment [17] it was 95%.
As for `CS(=O)(=O)c1c(Nc2ccccc2)n[nH]c1N`, the growth in [1] was 97.8%; in experiment [2], 105%; in experiment [3] it was 102%; in experiment [4], 117%; in experiment [5], 103%; in experiment [6] it was 112%. Further, the growth in [7] was 121%; in [8], 118%; in experiment [9], 104%; in [10], 104%; in [11], 89.1%; in [12], 107%. The growth in experiment [13] is 112%; in experiment [14], 101%; in [15], 103%; in experiment [17] it was 118%.
On to `O=C1C=CC(Nc2ccccc2[N+](=O)[O-])C1Nc1ccccc1[N+](=O)[O-]` (stereo not drawn), for which the growth in experiment [1] is -17.4% (active); in experiment [2] it was 31%; in experiment [3], 12.3%; in [4], 3.47% (active); in experiment [5], 109%; in experiment [6], 86%. Moreover, the growth in [7] is -81.3% (active); in experiment [8] it was 32%; in experiment [9] it was -26.8% (active); in experiment [11], -58.7% (active); in [12], 8.78% (active); in [13], -71.6% (active). For the same molecule, the figures for the growth in experiment [14], in [15] and in [16] were -77.3% (active), -89.5% (active) and 6.76% (active), respectively.
As to `COc1ccc(-c2cc(NC(=O)Nc3ccc(O)cc3)no2)cc1`, the growth in experiment [1] is 82.1%; in experiment [2] it was 90.1%; in experiment [3] it was 82.9%; in [4], 76.7%; in [5], 111%; in experiment [6], 68.2%. The growth was 87.4% in experiment [7]; 89.3% in experiment [8]; 67.8% in experiment [9]; 70.5% in experiment [10]; 64.5% in experiment [11]; 67.6% in [12]. The growth in [13] is 76.3%; in [14], 70.2%; in experiment [15] it was 90%; in [16], 82.7%; in [17] it was 20.8%.
As for `CCN1CCN(Cc2ccc(NC(=O)Nc3nc4ccc(Oc5ccnc(C(=O)NC)c5)cc4s3)cc2C(F)(F)F)CC1`, the growth was -22.9% (active) in [1]; -18.6% (active) in [2]; -40.6% (active) in [3]; -64.1% (active) in experiment [4]; -2.46% (active) in experiment [5]; -12.2% (active) in [6]. The growth in [7] is -74.1% (active); in [8], -38.6% (active); in [9], -12.7% (active); in [10], -27.9% (active); in [11] it was -69.1% (active); in experiment [12], -36.5% (active). The growth in [13] is -52.7% (active); in [14], -39.3% (active); in experiment [15] it was -66.1% (active); in experiment [16], -33.6% (active); in experiment [17], -61.6% (active).
With `C=CCSc1nnc(-c2ccc(C(C)(C)C)cc2)n1-c1cccc(C(F)(F)F)c1`, the growth in experiment [1] was 17.4%; in experiment [2], 32.1%; in experiment [3], 77.3%; in experiment [4] it was 44.4%; in experiment [5], 61.5%; in [6] it was 54.5%. For the same molecule, the growth in [7] is 40.9%; in experiment [8], 45.5%; in [9], 22.9%; in [11], 19.3%; in experiment [12], 52.5%; in experiment [13] it was 46.2%. The growth in [14] was 12.1%; in experiment [15], 13.3%; in [16], 51.1%.
With `COc1ccc(-n2c(C)nc3c(c(C)nn3-c3ccccc3)c2=O)cc1`, the growth in experiment [1] is 5.55% (active); in experiment [2] it was 6.61% (active); in experiment [3], 30.6%; in [4], 36.8%; in experiment [5] it was 45.1%; in experiment [6], 20.3%. Further, the growth in [7] was -32.6% (active); in experiment [8] it was 21.6%; in experiment [9], -12.9% (active); in experiment [10], 55.9%; in experiment [11] it was 9.9% (active); in [12], 4.94% (active). The growth in experiment [13] was 23.1%; in [14], 11.5%; in experiment [15], 3.27% (active); in experiment [16] it was 16.6%; in experiment [17] it was 11.3%.
